Cav3 T inh = Cav3.2 calcium influx blockers – cell-based, Fluo-4 calcium fluorescence, FDSS, MLSMR library, primary screen; Cav3.2-expressing cells; stronger effect = lower value; B-score at 10 µM; 4% of 100,000 active; Voltage-dependent T-type calcium channel subunit alpha-1H (Homo sapiens), O95180;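 active = single-dose well whose peak fluorescence ratio is a statistical outlier from its plate by either plate-standardised score or position-corrected B-score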
CYP2C19 activ = human CYP2C19 activators, primary screen, biochemical, luminescence. recombinant CYP2C19, luciferin-H EGE luminescence; stronger effect = higher value; 0 = fully inhibited enzyme, 1 = untreated enzyme. activation factor at 5 µM. Cytochrome P450 2C19 (Homo sapiens), P33261. 96,000 tested, under 10 active. AID 1025, 2008;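 active = activation factor of at least 2 at 5 µM in the primary screen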;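 note: 0 = wells with 2.5 mM tranylcypromine and 1 = vehicle-only wells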
CYP2C9 act = human CYP2C9 activators, primary screen, biochemical, luminescence; recombinant CYP2C9, luciferin-H conversion; stronger effect = higher value; factor 1 = untreated enzyme, 0 = blocked; activation factor at 5 µM; Cytochrome P450 2C9 (Homo sapiens), P11712; AID 1024, 2008; 1.4% of 96,000 active;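 active = activation factor of 2 or more for CYP2C9 at a 5 µM dose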;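 note: 0 = sulfaphenazole-blocked wells and 1 = vehicle-only wells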
CYP2C9 inh = blockers of cytochrome P450 2C9 activity – biochemical, luminescence, ADME assay, primary screen; AID 777, 2007; 20% of 96,000 active; inhibition, % at 5 µM; CYP2C9 Supersomes, luciferin-H conversion; P11712;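 active = blocking of liver enzyme CYP2C9 beyond about 50% at 5 µM, limit read from the data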
CYP2C19 inhib = blockers of cytochrome P450 2C19 activity – biochemical, luminescence, ADME assay, primary screen. P33261. CYP2C19 Supersomes, luciferin-H EGE luminescence, 30 min. inhibition, % at 5 µM. 21% of 96,000 active;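 active = CYP2C19 inhibition above a set limit at 5 µM in the primary screen, cut at about 50% in these data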;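 note: plate controls were negative control wells for no effect and 2.5 mM tranylcypromine positive control for full effect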
The depositor's hits bear a star; x = not tested or not shown. Shown are actives, neighbours in structure and some others; about 27% of the full set was active somewhere.

SMILES	Cav3 T inh	CYP2C19 activ	CYP2C9 act	CYP2C9 inh	CYP2C19 inhib
CCc1ccccc1NC(=S)NCc1ccc2c(c1)OCO2	0.0354	0.4	1	-3.8	60.8*
CCOC(=O)C1=C(N)OC2=C(C(=O)CC(C)(C)C2)C1C1CCCCC1 (centres undefined)	-9.01*	0.8	0.4	56.1*	24.0
CN(Cc1ccco1)C(=O)C1CCC(=O)N1Cc1ccc(F)cc1 (centres undefined)	-0.156	0.9	0.9	8.3	12.1
Cc1ccc(SCc2[nH]nc3c2C2(CCSCC2)C(C#N)=C(N)O3)cc1	-0.343	0.8	0.7	32.1	16.6
CCCC1(CCC)NC(=O)N(CC(=O)N2CCN(C(=O)c3ccco3)CC2)C1=O	0.443	1.1	0.8	20.4	-12.3
CC(=O)Nc1ccc(NC(=O)C(C)OC(=O)CN(C)S(=O)(=O)c2ccc(Cl)cc2)cc1 (centres undefined)	1.6	0.2	0.4	60.3*	75.3*
CCc1ccccc1NC(=O)c1cc2sccc2n1C	-2.43*	0.7	1.1	-9.7	25.3
CC(=O)N1CCc2cc(S(=O)(=O)NCCC(=O)NC3CCN(Cc4ccccc4)CC3)ccc21	-0.136	1	0.9	10.2	-1.8
Cc1cc(S(=O)(=O)N2CCN(c3ncccn3)CC2)ccc1-n1cnnn1	1.89	x	x	x	x
CC(c1nnc(SCC(=O)N2CCc3ccccc32)n1-c1ccc(Cl)cc1)N(C)C (centres undefined)	-2.06	0.4	0.8	20.9	61.1*
Cc1cc(=O)oc2c1c(C)nn2-c1nn[nH]n1	-0.0294	1.1	1.1	-7.3	-9.4
O=C(CSc1nnc(Cn2c(=O)sc3ccccc32)n1-c1ccccc1)Nc1nccs1	-0.89	0.9	0.3	67.9*	11.1
COC(=O)C[C@H]1c2ccccc2S(=O)(=O)N1Cc1ccc(OC)cc1	-0.543	x	x	x	x
CCn1c(CSc2nc3ccccc3s2)nnc1SCC(=O)c1ccc(Cl)cc1	-4.25*	1	1	-3.1	0.0
O=C1c2ccccc2C(=O)N1C/C=C/CN1C(=O)c2ccccc2C1=O	0.538	1	1	2.4	-2.2
CCOC(=O)CN(C(=O)CNC(=O)c1cccs1)C(C(=O)NC1CCCCC1)c1cccs1 (centres undefined)	0.726	x	x	x	x
Cc1cc(Nc2nc3ccccc3[nH]c2=O)n(-c2ccccc2)n1	0.454	0.9	0.4	63.6*	13.9
Cc1nnsc1C(=O)Nc1cc(Cl)ccc1Cl	-0.617	x	x	x	x
CC(=O)OCCn1c(Br)nc2c1c(=O)[nH]c(=O)n2C	0.326	1	1	-4.9	1.3
c1ccc2c(Oc3ccc4c(c3)OCO4)nncc2c1	0.00399	0.4	0.9	5.3	62.2*
COc1ccc(-c2ccc(-c3nnc(-c4cc(OC)ccc4OC)o3)cc2)cc1	x	0.6	0.9	5.1	38.4
Cc1ccc(C2CC(c3cccs3)=NN2C(=O)c2ccc(Br)o2)cc1 (centres undefined)	-4.04*	0.7	0.6	42.6	30.2
CCOc1cc2c(C#N)c(N3CCCC3)nc(N)c2c(N)n1	0.567	x	x	x	x
CCCCn1nnnc1SCC(=O)Nc1ccc(N(C)C)cc1	2.25	0.5	0.8	21.3	52.8*
C/C(Cl)=C\Cn1c(NCCCn2ccnc2)nc2c1c(=O)n(C)c(=O)n2C	1.14	0.2	0	99.6*	77.0*
SMILES	Cav3 T inh	CYP2C19 activ	CYP2C9 act	CYP2C9 inh	CYP2C19 inhib
OC(CN1CCN(c2ccccc2)CC1)c1ccc2c(c1)CCN2 (centres undefined)	0.0898	0.9	1.1	-15.0	9.9
Cc1cc(N2CCN(c3ccccc3Cl)CC2)n2cc(-c3ccccc3)nc2n1	-4.33*	0.9	0.4	57.9*	8.3
Cc1ccc(NS(=O)(=O)c2ccc(N3C(=O)CCC3=O)cc2)cc1	0.33	0.4	0.6	44.2	64.3*
CCCn1c(SCC(=O)c2ccc(CC)cc2)n[nH]c1=O	-0.846	1	0.9	10.6	-0.1
Cc1onc(-c2ccccc2)c1C(=O)Nc1cccnc1	1.17	0.9	0.5	50.1*	10.6
CC(C)n1nnnc1C(c1ccc(F)cc1)N1CCN(C2CCCC2)CC1 (centres undefined)	x	1	1.1	-10.2	2.2
CCN(CCCNC(=O)CCCn1c(=O)[nH]c2ccccc2c1=O)c1cccc(C)c1	-5.5*	0.5	0.4	61.6*	48.5
CC1=CC(C)(C)N2C(=O)C3(SCC(=O)N3c3ccc(O)cc3)c3cc(C)cc1c32 (centres undefined)	-7.43*	0.1	0	97.2*	87.2*
CCCCCCCCCC(=O)N/N=C(\C)c1cccnc1	-2.17	x	x	x	x
COc1cccc(NC(=O)CCP(C)(=O)O)c1	x	1.1	1.1	-11.4	-13.9
COC(=O)CSc1nnc(-c2ccoc2C)n1-c1ccc(C)cc1	1.59	0.6	0.9	5.4	40.4
Cc1cc2oc(=O)cc(C)c2c(=O)o1	x	1.1	1.2	-15.7	-12.5
COc1ccc(CCC(=O)Nc2nc3c(s2)CN(C)CC3)cc1OC	0.791	0.8	0.9	9.2	18.9
CCCCOC(=O)c1[nH]c2c(c1C)C(=O)CC(c1cc(OC)c(OC)c(OC)c1)C2 (centres undefined)	-0.00658	0.6	0.4	63.4*	41.6
CC(C)OCCCNC(=O)CN1CCN(Cc2ccccc2Cl)C1=O	0.755	0.9	0.5	51.9*	8.8
O=C1CCC(=O)N1OCCOc1ccc2c(c1)CCC2	0.352	1.1	1.3	-25.8	-5.2
Cc1c(Cl)cccc1NC(=O)CCCN1C(=O)CCC1=O	x	0.8	0.9	6.8	17.7
CCN(CC)C(=O)CSCC(=O)Nc1ccccc1	-0.0165	0.4	1	-3.1	57.3*
CSc1nsc(SCC(=O)Nc2c(C)n(C)n(-c3ccccc3)c2=O)n1	-0.0247	1	1	4.2	0.0
O=C(COC(=O)CCS(=O)(=O)c1ccc(Cl)cc1)NC1CCCCC1	1.25	0.9	1	-4.1	7.5
Cc1cccc(OCC(=O)NNc2c3ccccc3nc3ccccc23)c1	-2.6	1	2*	-95.2	4.8
O=C(CCC1CCCC1)N1CCN(C(=O)c2cccnc2)CC1	-0.217	0.3	1	0.6	69.6*
CN=C1CC(SC)=C1c1ccc(C)cc1	-0.91	x	x	x	x
COc1ccc(/C(O)=C2/C(=O)C(=O)N(CCCN(C)C)C2c2cccnc2)cc1 (centres undefined)	x	1	1	-1.8	-0.6
COc1ccc(NC(=O)Cn2nnc(-c3ccccc3NC(=O)c3ccco3)n2)cc1	0.0182	0.8	0.7	25.3	16.7
COc1ccc(C(CNC(=O)COc2ccccc2C#N)N2CCOCC2)cc1 (centres undefined)	0.45	0.6	0.4	60.0*	40.6
